Data taken from PubChem BioAssay.
Active and inactive are the calls of the source.

Columns and labels:
[1] = test system: Human papillomavirus type 1a protein E7 (residues 44-93); assay: HPV1a E7 fragment binders on microarrays, primary screen, biochemical, small-molecule microarray, residues 44-93, 635 nm fluorescence (AID 1108); settings: small-molecule microarray binding, fluorescence 635 nm; higher = more signal;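 note: E7 fragment applied at 1 µg/mL in TBST for 1 h at 4 C; score combines spot fluorescence with its signal to noise ratio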
[2] = modulators of HCV replicon luciferase signal, primary screen, HCV replication inhibitor project, Huh7 cells, luciferase reporter (AID 1109); settings: 48 h, higher = more signal;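 note: huh7 hepatoma cells harbouring a luciferase neomycin HCV replicon reporter; luciferase luminescence as measure of HCV replicon replication; test concentration not given here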
[3] = target: Left-right determination factor 2 (Homo sapiens) (UniProt O00292); assay: LEFTY2 binders on small-molecule microarrays, primary screen, biochemical, small-molecule microarray, 635 nm fluorescence scan (AID 1110); settings: LEFTY2 binding, higher = more signal
[4] = target: Calmodulin-1 (Homo sapiens) (UniProt P0DP23); assay: CALM1 binders on microarrays, EGTA buffer, profiling panel, biochemical, small-molecule microarray, Cy5-labelled CALM1 (AID 1111); settings: Cy5-CALM1 binding fluorescence, higher = more signal;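 note: labelled calmodulin applied in Tris saline Tween buffer holding calcium plus EGTA and DTT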
[5] = target: Calmodulin-1 (Homo sapiens) (UniProt P0DP23); assay: calcium-bound CALM1 binders on microarrays, profiling panel, artefact control for SMM control-protein annotation, biochemical, small-molecule microarray, Cy5-labelled CALM1, plus calcium (AID 1112); settings: Cy5-CALM1 binding fluorescence, higher = more signal;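 note: score merges spot fluorescence with signal to noise from triplicate slides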
[6] = small-molecule microarray binders of probe aWnt5a, primary screen, biochemical, biotinylated probe, 635/667 nm fluorescence (AID 1113); settings: higher = more signal;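 note: score merges 667 nm fluorescence intensity with signal-to-noise per printed feature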
[7] = small-molecule microarray binders of probe aShh, primary screen, biochemical, biotinylated probe, 635/667 nm fluorescence (AID 1114); settings: higher = more signal;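 note: probe is biotin-labelled aShh protein from a stem cell growth factor screen; measures binding of labelled protein to compounds printed on the slide; score merges feature fluorescence at 667 nm with signal-to-noise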
[8] = small-molecule microarray binders of probe aNog, primary screen, biochemical, biotinylated probe, 635/667 nm fluorescence (AID 1115); settings: higher = more signal;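 note: probe is biotinylated aNog protein used at 0.15 µg/mL for 1 h at 4 C; z-score combines 667 nm fluorescence of each spot with its signal to noise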
[9] = target: Torsin-1A-interacting protein 1 (Homo sapiens) (UniProt Q5JTV8); assay: LAP1 binders from COS7 cell lysate, primary screen, small-molecule microarray, 635/667 nm fluorescence (AID 1116); settings: COS7-hLAP1 lysate binding, 635 nm fluorescence, higher = more signal
[10] = target: Alpha-bungarotoxin (Bungarus multicinctus) (UniProt P60615); assay: alpha-bungarotoxin binders on microarray, profiling panel, artefact control for SMM control protein annotation, biochemical, small-molecule microarray, Alexa647 label, 635/667 nm fluorescence (AID 1117); settings: alpha-BTX-A647 binding fluorescence, higher = more signal
[11] = target: Albumin (Bos taurus) (UniProt P02769); assay: bovine serum albumin binders on microarray, profiling panel, artefact control for SMM control protein annotation, biochemical, small-molecule microarray, Alexa647 label, 635/667 nm fluorescence (AID 1118); settings: BSA-A647 binding, fluorescence 635 nm, higher = more signal;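 note: score merges 667 nm emission intensity and signal-to-noise per printed compound spot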
[12] = small-molecule microarray binders of probe aXIP, primary screen, biochemical, NeuroSMM set, 635/667 nm fluorescence (AID 1119); settings: higher = more signal, called active from +8 up or from −8 down;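 note: probe is the protein aXip251-270 applied at 1 µg/mL to compound-printed slides; binding of probe to printed compounds measured as 667 nm fluorescence plus signal to noise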
[13] = small-molecule binders of probe aNOTCH3, primary screen, biochemical, small-molecule microarray, 635/667 nm fluorescence (AID 1120); settings: higher = more signal;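 note: probe is a biotin-tagged antibody raised against NOTCH3 rather than NOTCH3 protein; score merges spot fluorescence near 667 nm with spot signal to noise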
[14] = small-molecule binders of probe aNOTCH2, primary screen, biochemical, small-molecule microarray, 635/667 nm fluorescence (AID 1121); settings: higher = more signal;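 note: score merges feature fluorescence read at 667 nm with its signal to noise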
[15] = target: Carbonic anhydrase 2 (Homo sapiens) (UniProt P00918); assay: CAII small-molecule binders, profiling panel, biochemical, small-molecule microarray, Alexa647-labelled CAII (AID 1122); settings: CAII-A647 binding fluorescence, higher = more signal
[16] = COS7 lysate on small-molecule microarray, probe aHis, 635 nm (AID 1123); settings: COS7 cell lysate, fluorescence, higher = more signal;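 note: z-score combines 667nm fluorescence intensity with signal-to-noise per printed compound spot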
[17] = compound binding in COS7 lysate, probe aLAP1, primary screen, cell lysate, small-molecule microarray (AID 1124); settings: probe aLAP1, fluorescence, higher = more signal;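 note: lysate comes from COS7 cells expressing LAP1 and is applied at 0.3 µg/mL; score merges spot fluorescence near 667 nm with signal-to-noise over triplicate slides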
[18] = test system: Sam68 (KHDRBS1); assay: Sam68 small-molecule binders, primary screen, biochemical, small-molecule microarray, 635 nm fluorescence (AID 1125); settings: small-molecule microarray binding, higher = more signal;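 note: score merges 667 nm channel intensity with signal to noise over triplicate slides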
[19] = test system: Chordin-like protein 2 (CHRDL2); assay: CHRDL2 small-molecule binders, primary screen, biochemical, small-molecule microarray, 635 nm fluorescence (AID 1126); settings: small-molecule microarray binding, fluorescence 635 nm; higher = more signal;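 note: printed compound slides probed with Chrdl2 protein at 4 µg/mL for 1 h at 4 C; score merges 667 nm emission intensity with signal to noise over three replicate slides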
[20] = target: Concanavalin-A (Canavalia ensiformis) (UniProt P02866); assay: ConA small-molecule binders, primary screen, artefact control for SMM control protein annotation, biochemical, small-molecule microarray, Alexa647 label, 635 nm (AID 1127); settings: ConA-A647 binding fluorescence, higher = more signal;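 note: z combines 667 nm emission intensity with signal-to-noise across three replicate slides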
Sequence of Concanavalin-A (Canavalia ensiformis) (P02866 whole entry, looked up): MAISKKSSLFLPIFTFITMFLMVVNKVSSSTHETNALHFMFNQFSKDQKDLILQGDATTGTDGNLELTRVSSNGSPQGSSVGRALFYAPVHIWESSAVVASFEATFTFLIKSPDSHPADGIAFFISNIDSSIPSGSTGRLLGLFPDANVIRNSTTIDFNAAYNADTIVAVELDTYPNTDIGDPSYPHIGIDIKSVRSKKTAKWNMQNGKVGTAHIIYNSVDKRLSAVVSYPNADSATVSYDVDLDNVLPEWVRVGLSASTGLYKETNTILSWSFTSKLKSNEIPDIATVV

Sequence of Albumin (Bos taurus) (P02769 whole entry, looked up): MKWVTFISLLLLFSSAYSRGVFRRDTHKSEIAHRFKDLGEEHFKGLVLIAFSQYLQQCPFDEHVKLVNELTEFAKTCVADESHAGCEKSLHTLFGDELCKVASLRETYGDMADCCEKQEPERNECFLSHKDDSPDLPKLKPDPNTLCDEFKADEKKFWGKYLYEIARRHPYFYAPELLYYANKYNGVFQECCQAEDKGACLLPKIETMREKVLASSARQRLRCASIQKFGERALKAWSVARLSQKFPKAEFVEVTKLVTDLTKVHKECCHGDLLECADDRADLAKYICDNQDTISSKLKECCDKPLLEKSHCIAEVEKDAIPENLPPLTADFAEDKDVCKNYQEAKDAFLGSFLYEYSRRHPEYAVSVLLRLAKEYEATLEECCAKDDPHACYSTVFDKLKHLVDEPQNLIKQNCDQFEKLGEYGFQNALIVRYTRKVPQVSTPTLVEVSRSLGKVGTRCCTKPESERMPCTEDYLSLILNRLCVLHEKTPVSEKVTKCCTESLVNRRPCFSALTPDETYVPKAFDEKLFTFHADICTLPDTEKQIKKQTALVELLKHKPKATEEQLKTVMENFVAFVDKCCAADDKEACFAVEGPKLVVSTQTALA
Sequence of Torsin-1A-interacting protein 1 (Homo sapiens) (Q5JTV8 whole entry, looked up): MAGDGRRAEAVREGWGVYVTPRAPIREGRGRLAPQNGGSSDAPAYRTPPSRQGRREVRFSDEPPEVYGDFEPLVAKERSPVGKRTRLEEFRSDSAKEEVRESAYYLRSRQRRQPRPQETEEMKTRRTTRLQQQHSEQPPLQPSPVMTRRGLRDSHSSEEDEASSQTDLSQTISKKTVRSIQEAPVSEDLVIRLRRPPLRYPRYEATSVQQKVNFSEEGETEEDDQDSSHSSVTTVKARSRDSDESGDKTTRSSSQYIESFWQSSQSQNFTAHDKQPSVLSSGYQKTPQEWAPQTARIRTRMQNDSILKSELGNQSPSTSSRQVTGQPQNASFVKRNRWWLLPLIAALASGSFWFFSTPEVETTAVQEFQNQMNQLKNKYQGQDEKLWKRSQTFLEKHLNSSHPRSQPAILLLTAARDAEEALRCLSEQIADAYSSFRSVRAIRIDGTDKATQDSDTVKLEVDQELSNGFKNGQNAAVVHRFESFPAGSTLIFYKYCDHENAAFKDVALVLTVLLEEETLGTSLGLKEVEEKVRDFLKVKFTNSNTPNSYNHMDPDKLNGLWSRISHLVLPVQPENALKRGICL
Sequence of Left-right determination factor 2 (Homo sapiens) (O00292 whole entry, looked up): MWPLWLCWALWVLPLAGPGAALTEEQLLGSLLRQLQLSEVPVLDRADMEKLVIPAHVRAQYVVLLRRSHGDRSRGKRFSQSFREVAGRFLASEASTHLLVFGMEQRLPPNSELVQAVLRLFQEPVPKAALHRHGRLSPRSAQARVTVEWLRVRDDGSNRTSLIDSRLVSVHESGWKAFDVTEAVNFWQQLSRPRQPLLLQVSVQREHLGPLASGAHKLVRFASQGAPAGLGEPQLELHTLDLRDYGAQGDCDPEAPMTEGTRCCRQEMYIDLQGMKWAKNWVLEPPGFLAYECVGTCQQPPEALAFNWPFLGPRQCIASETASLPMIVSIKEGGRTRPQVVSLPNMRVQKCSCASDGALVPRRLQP
Sequence of Alpha-bungarotoxin (Bungarus multicinctus) (P60615 whole entry, looked up): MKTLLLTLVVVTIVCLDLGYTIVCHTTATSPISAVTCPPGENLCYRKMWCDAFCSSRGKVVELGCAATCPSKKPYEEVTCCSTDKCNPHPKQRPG

| Structure (SMILES) | composite z-score [1] | z-score [2] | composite z-score [3] | composite z-score [4] | composite z-score [5] | composite z-score [6] | composite z-score [7] | composite z-score [8] | composite z-score [9] | composite z-score [10] | composite z-score [11] | composite Z-score [12] | composite z-score [13] | composite z-score [14] | composite z-score [15] | composite z-score [16] | composite z-score [17] | composite z-score [18] | composite z-score [19] | composite z-score [20] |
| --- | --- | --- | --- | --- | --- | --- | --- | --- | --- | --- | --- | --- | --- | --- | --- | --- | --- | --- | --- | --- |
| CCOC(=O)NN=C1C[C@@H](O)[C@@H](O)[C@@H]2[C@@H]3C(=O)N(c4cccc(Oc5ccccc5)c4)C(=O)[C@@H]3CC[C@H]12 | 0.731 | 0.011 | 0.404 | 0.141 | -0.141 | -0.205 | -0.388 | -0.304 | 0.129 | 0.675 | 0.52 | -0.238 (inactive) | 0.0462 | -0.0753 | 0.503 | 0.858 | 0.0682 | 0.384 | 0.399 | 0.854 |
| O=C1[C@H]2[C@H]3[C@H](O)[C@H](O)CC(=NOCc4ccccc4)[C@@H]3CC[C@H]2C(=O)N1c1ccc(F)cc1F | -0.392 | 0.606 | 0.303 | -0.201 | -0.57 | -0.0519 | 0.0278 | 0.0369 | 0.0133 | 0.297 | 0.137 | -0.155 (inactive) | 0.0303 | -0.157 | 0.243 | 0.0305 | -0.294 | -0.806 | 0.0594 | 0.175 |
| CC(C)(C)N1C(=O)[C@H]2[C@H]3[C@H](O)[C@H](O)CC(=NO[C@@H]4O[C@H](CO)[C@@H](O)[C@H](O)[C@H]4O)[C@H]3CC[C@H]2C1=O | 0.518 | -1.13 | 0.4 | -0.653 | -1.12 | -0.0337 | -0.0769 | -0.196 | 0.509 | -0.309 | -0.383 | 0.674 (inactive) | 0.0864 | 0.0037 | 0.182 | 0.276 | -0.12 | 0.217 | 0.926 | -0.409 |
| COC(=O)CC=C[C@@H](C)[C@H](OCc1cccc(-c2ccccc2)c1)C1CCCCC1 | -0.533 | 1.04 | 0.134 | -0.532 | 0.472 | -0.12 | -0.0694 | -0.168 | 0.14 | 1.9 | 0.0024 | 0.369 (inactive) | -0.195 | -0.109 | 0.942 | -0.159 | 0.0206 | -0.679 | 1.23 | 0.923 |
| CO[C@H]1COC(=O)CC=C[C@H](C)[C@@H](OC)COC(=O)[C@@H](C)COC(=O)CC=C[C@@H]1C | -0.544 | -1.09 | 1.16 | -2.12 | -2.84 | -0.1 | -0.0769 | -0.339 | 0.34 | -1.47 | -0.93 | 0.793 (inactive) | -0.0647 | -0.146 | -0.535 | -0.25 | -0.145 | -0.132 | 1.51 | -1.85 |
| CC(C)CON=C1C[C@@H](O)[C@@H](O)[C@@H]2[C@@H]3C(=O)N(C4CCCCC4)C(=O)[C@@H]3CC[C@H]12 | 1.2 | 0.0073 | 0.999 | 1.27 | -0.0361 | -0.0731 | -0.16 | 0.447 | 0.792 | 1.13 | 0.536 | -0.409 (inactive) | 0.0021 | -0.125 | 0.445 | 0.84 | 0.606 | 1.3 | 0.25 | 1.11 |
| CCOC(=O)[C@H](Cc1ccccc1)NC(=O)CCC1CC(OC(=O)NCc2cccc3ccccc23)CC2(CCCC(COC(=O)NCc3ccccc3)O2)O1 (stereo not given in full) | 0.836 | -1.03 | 0.168 | 0.507 | -0.607 | -0.2 | -0.145 | -0.144 | -0.0849 | 0.713 | 0.561 | -0.0662 (inactive) | -0.0204 | -0.155 | 0.452 | 1.06 | -0.398 | 0.712 | 0.0223 | 0.649 |
| CCOC(=O)[C@H](CC(C)C)NC(=O)CCC1CC(OC(=O)NCc2cccc3ccccc23)CC2(CCCC(COC(=O)NCc3ccncc3)O2)O1 (stereo not given in full) | 1.38 | -1 | 0.554 | -0.118 | -0.376 | 0.0037 | -0.0146 | -0.036 | 0.526 | 0.267 | 0.323 | -0.0775 (inactive) | -0.0658 | -0.14 | 0.215 | 0.502 | 0.218 | 1.29 | 0.351 | 0.67 |
| CC(C)=CCCC(C)=CCON=C1C[C@@H](O)[C@@H](O)[C@@H]2[C@@H]3C(=O)N(C(C)(C)C)C(=O)[C@@H]3CC[C@H]12 | 0.356 | 0.217 | 0.61 | -0.327 | -0.889 | -0.118 | -0.153 | -0.0446 | 0.452 | 0.135 | 0.161 | 1.26 (inactive) | 0.149 | -0.0846 | 0.0334 | 0.043 | 0.373 | 0.293 | 0.346 | 0.198 |
| CC(=O)OC[C@H]1O[C@@H](ON=C(C)CCN2CCCc3nc(C)c(C)cc32)[C@H](OC(C)=O)[C@@H](OC(C)=O)[C@@H]1OC(C)=O | 1.38 | -1.14 | 0.737 | 0.113 | -0.743 | -0.117 | -0.167 | 0.0401 | 0.466 | 0.0927 | 0.449 | 0.403 (inactive) | -0.0587 | -0.0695 | 0.155 | 0.678 | 0.16 | 1.13 | -0.144 | 1.03 |
| CCOC(=O)[C@H](CC(C)C)NC(=O)CCC1CC(OC(=O)NCc2cccc3ccccc23)CC2(CCCC(COC(=O)NCc3cccc(C(F)(F)F)c3)O2)O1 (stereo not given in full) | 0.0567 | 1.32 | 0.67 | -0.333 | -0.568 | -0.0643 | -0.0626 | -0.158 | -0.0162 | 0.157 | -0.105 | 0.041 (inactive) | -0.0113 | -0.146 | -0.0249 | 0.0261 | 0.127 | 0.046 | 0.964 | 0.139 |
| COc1ccc(O[C@@H]2[C@H](O)CO[C@H]2C=Cc2ccccc2)cc1 | -0.206 | 0.388 | -0.547 | -0.248 | -0.246 | -0.0685 | -0.283 | 0.0308 | -0.395 | -0.527 | 0.529 | -0.176 (inactive) | -0.0647 | -0.0488 | -0.338 | 0.0177 | -0.798 | 0.116 | -0.28 | -0.283 |
